In PubChem BioAssay AID485364 (National Center for Advancing Translational Sciences (NCATS), 2010):
In all, about 360,000 compounds went through this assay and about 11,000 (3.1%) were called active. About 4% were inconclusive and are not listed. Calls follow the shape of the dose curve; as a rule, active = well fitted inhibition curve with a large enough effect; inconclusive = small, poorly fitted or top-dose-only effect; inactive = no such curve, though single readings can be large or run the other way. Many of the other results were omitted from the sample, so actives are more common in it than they were.

These compounds were tested against Schistosoma mansoni thioredoxin glutathione reductase (TGR) (UniProt Q962Y6) (assay: qHTS Assay for the Inhibitors of Schistosoma Mansoni Peroxiredoxins). Conditions: purified TGR, DTNB reduction, TNB absorbance 405 nm; series mostly up to 114 µM; activity change, negative = inhibition: at the top concentration.
Source text: Schistosomiasis is a major neglected tropical disease that currently affects over 200 million. It is caused by different species of flatworms, such as Schistosoma mansoni. Over the last century, drugs to treat the disease have evolved from potassium antimonyl tartrate, artemisinin, oxamniquine, to praziquantel, with praziquantel remaining the universally-used single drug of choice over the past three decades. However, transmission rates have changed little with praziquantel, and there is evidence for the development of drug resistant parasites. Because there is currently no suitable alternative therapy available, there is an urgent need to identify new targets and drugs for schistosomiasis treatment. Thioredoxin glutathione reductase (TGR), one uniquely positioned S. mansoni enzyme, has been identified as a major component of the worms' distinct and compressed antioxidant "firewall". TGR is a multifunctional enzyme that catalyzes the interconversion between reduced and oxidized forms of both glutathione (GSH) and thioredoxins, thus making it an attractive new antiparasitic target. Recently, a quantitative high-throughput screen of the NIH Molecular Libraries Small Molecule Repository (MLSMR, ~71K at the time of the screen in 2007) was performed using an assay that targeted both TGR and peroxiredoxin2 (Prx2, an H2O2-reducing enzymatic component of the S. mansoni redox "firewall") by following the decrease of NADPH fluorescence. […] Additional mechanistic link between exogenous NO donation and parasitic injury for the oxadiazole-2-oxide class of compounds was also expanded and better defined. Although the screen addressed both TGR and Prx2, the assay required post-screen target deconvolution for further characterization of the actives. In addition, the fluorescence assay was also subject to fluorescence interference from compound library members. We have developed a 1536-well-based kinetic HTS assay to address TGR alone. The assay followed the reduction of 5, 5'-dithiobis (2-nitrobenzoic acid) (DTNB) (Ellman's reagent) by NADPH and measured the increase in absorbance at 412 nm of the reaction product, TNB. […] This assay format can be used to screen the current MLSMR collection (with >300K compounds available) to find novel TGR inhibitors. Furoxan is a good choice to serve as a positive control in the primary HTS assay.
Three microliters of reagents (100 uM NADPH and 20 nM TGR or 100 uM NADPH as no-enzyme control) were dispensed into 1,536-well black clear-bottomed plates. Compounds (23 nL) were transferred via Kalypsys pin tool equipped with 1536-pin array (10 nL slotted pins, V&P Scientific, San Diego, CA). The plates were then be incubated for 15 min at room temperature, and 1 uL aliquot of 500 uM NADPH were added, immediately followed by a 1 uL aliquot of 15 mM DTNB to start the reaction. The plate was transferred to a ViewLux high-throughput CCD imager (Perkin-Elmer, Wellesley, MA) where kinetic measurements of the TNB absorbance were acquired using a 405 excitation filter. Throughout the screen, reagent bottles and all liquid lines were made light-tight to minimize reagent degradation. All screening operations were performed on a fully integrated robotic system (Kalypsys, San Diego, CA) containing one RX-130 and two RX-90 anthropomorphic robotic arms (Staubli, Duncan, SC). Library plates were screened starting from the lowest and proceeding to the highest concentration, and a "double-dipping" step of the highest concentration was required to access higher concentrations of compounds. Vehicle-only plates, with DMSO being pin-transferred to the entire column 5-48 compound area, were inserted uniformly at the beginning and the end of each library in order to monitor for and record any shifts in the background, which can be affected by reagent dispensers or loss in enzyme activity overtime. […]
% is scaled to controls: 0 for no effect and ±100 for the full control effect; potency is read from the fitted curve at half-maximal effect.
Also: nearly all actives have a fitted effect of over 60% in size.

SMILES | activity change, negative = inhibition | Potency
Cn1c(=O)c2c(SCC(=O)N3CCc4ccccc43)nc(-c3ccc(Cl)cc3)nc2n(C)c1=O | 0.229% (inactive) | 
COc1ccc(NC(=O)CSc2nc3ncccc3[nH]2)c(OC)c1 | 3.81% (inactive) | 
O=C(NCc1ccccc1Cl)C(=O)NCC1CCCN1S(=O)(=O)c1cccs1 (centres undefined) | 2.19% (inactive) | 
COc1ccc(CNC(=O)CC2Oc3ccc(C)cc3NC2=O)cc1 (centres undefined) | 11% (inactive) | 
CSc1ccccc1NC(=O)COC(=O)CCCOc1ccc(C)cc1 | -1.77% (inactive) | 
O=C(NCC(c1ccco1)S(=O)(=O)c1cccs1)c1ccc(F)cc1 (centres undefined) |  | 7.08 µM (active)
CCOc1cnc(-c2c(-c3ccccc3Cl)noc2C)o1 | -5.55% (inactive) | 
Cc1ccc(C(=O)COC(=O)C(Cc2c[nH]c3ccccc23)NC(=O)c2ccc(Br)cc2)cc1 (centres undefined) | 0.457% (inactive) | 
CC(=O)c1ccc(-c2nnc(CCC(=O)N(C)Cc3cnc4ccccn34)o2)s1 | -14.4% (inactive) | 
CCOC(=O)C1CCN(c2nc3c(S(=O)(=O)c4ccc(CC)cc4)nnn3c3ccc(Cl)cc23)CC1 | 2.89% (inactive) | 
CCOc1cccc(-c2nn3c(-c4ccccn4)nnc3s2)c1 | 0% (inactive) | 
CCCCCn1c(=O)[nH]c2cc(C(=O)Nc3ccc(F)cc3)ccc2c1=O | 15.7% (inactive) | 
CCN1C(=O)c2ccccc2Sc2ccc(NC(=O)Cc3ccc(OC)cc3)cc21 | 5.68% (inactive) | 
COc1ccc(Br)cc1C1CC(=O)Nc2c1c(C)nn2-c1nc(C)cc(C)n1 (centres undefined) | -0.653% (inactive) | 
CCOC(=O)c1scc(-c2ccccc2)c1S(=O)(=O)Nc1ccccc1F | -1.54% (inactive) | 
CCOc1ccccc1-c1cc(C(=O)N2CCOCC2)c2ccccc2n1 | 6.44% (inactive) | 
COc1ccc(-c2[nH]c3c(c2-c2c(-n4cccc4)n(C)c(=O)n(C)c2=O)c(=O)n(C)c(=O)n3C)cc1 | 0.0872% (inactive) | 
O=C(NC(=S)Nc1ccc(Cl)c(C(=O)O)c1)c1cncc(Br)c1 |  | 12.6 µM (active)
CCS(=O)(=O)Nc1ccc(C2=NN(S(=O)(=O)c3ccc(F)cc3)C(c3ccco3)C2)cc1 (centres undefined) |  | 44.7 µM (active)
COc1cc(OC)cc(C(=O)OCC(=O)Nc2sccc2C(N)=O)c1 | 3.69% (inactive) | 
O=C(NCc1ccccn1)c1ccc2nc(-c3ccco3)c(-c3ccco3)nc2c1 |  | 0.891 µM (active)
CCOC(=O)c1c(S(=O)(=O)NCC(=O)Nc2ccc(Cl)c(C(F)(F)F)c2)c(C)n(C)c1C | -8.26% (inactive) | 

SMILES | activity change, negative = inhibition | Potency
COc1ccc(C)cc1NC(=S)N1CCOCC1 |  | 17.8 µM (active)
CC(C)C(=O)NCC(c1cccs1)S(=O)(=O)c1ccc(F)cc1 (centres undefined) | 1.99% (inactive) | 
CCOc1ccc(NC(=O)Cn2c(C)ccc(C#N)c2=O)cc1 | -7.32% (inactive) | 
O=C1C(=O)N(CCN2CCOCC2)C(c2cccc(Cl)c2)/C1=C(/O)c1ccc2c(c1)OCO2 (centres undefined) |  | 50.1 µM (active)
Brc1ccc2c(c1)NC(c1cccnc1)=NC(c1ccccc1)=N2 | -3.69% (inactive) | 
O=C(CCC(=O)N1CC2CCCN2c2ccccc21)NCc1ccccc1Cl (centres undefined) | -1.42% (inactive) | 
CCOc1ccc(N(CC)S(=O)(=O)N2CCCC(C(=O)NCc3ccc(Cl)cc3)C2)cc1 (centres undefined) | 2.95% (inactive) | 
CCc1ccc(NC(=O)CCCc2nnc3n(CCCOC)c(=O)c4sccc4n23)cc1 | 1.38% (inactive) | 
CCOC(=O)c1c(NC(=O)CCl)sc(C(=O)N(CC)CC)c1C |  | 35.5 µM (active)
COc1ccc(C(=O)c2oc3ccc(Br)cc3c2NC(C)=O)cc1 | 13.6% (inactive) | 
CCOC(=O)COc1nc(C)cc(C(F)(F)F)c1C#N | 18% (inactive) | 
CCOC(=O)c1cc2c(=O)n3ccccc3nc2n(CC2CCCO2)c1=NC(=O)c1ccccc1Br (centres undefined) | 4.51% (inactive) | 
COc1ccc(C(=O)Nc2cccc(C(=O)OCc3cc(=O)n4c5c(sc4n3)CCCC5)c2)cc1 | 3.52% (inactive) | 
CC(=O)N1CCCc2cc(S(=O)(=O)N3CCC(C(=O)NC4CCCCC4)CC3)ccc21 | 5.19% (inactive) | 
COc1ccc(Cc2nc3ccc(C(=O)NCc4ccc(OC)cc4OC)cc3o2)cc1 | -3.16% (inactive) | 
CCOC(=O)c1c(S(=O)(=O)N2CCCC(C(=O)NCc3cccc(C)c3)C2)c(C)n(C)c1C (centres undefined) | 7.51% (inactive) | 
CC(C)c1cc(CN2CCOCC2)cc(C(C)C)c1O |  | 3.98 µM (active)
CCN1CCN(CCCNC(=O)c2cnn(-c3ccc(C)cc3C)c2C2CCN(C(=O)OC(C)(C)C)CC2)CC1 | 6.79% (inactive) | 
Cc1ccc(NC(=O)CSc2nc3c(c(=O)[nH]2)CN(Cc2ccc4c(c2)OCO4)CC3)cc1C | 0.576% (inactive) | 
Cc1ccn(C(CC(=O)c2ccc(Br)cc2)C(=O)O)n1 (centres undefined) |  | 8.91 µM (active)
NC1=NC(c2cc(F)cc(F)c2)n2c(nc3ccccc32)N1 (centres undefined) | -2.89% (inactive) | 
Cc1ccc(-c2cc(C(=O)Oc3ccccc3Cl)no2)cc1C | -2.53% (inactive) | 

SMILES | activity change, negative = inhibition | Potency
CCC(Sc1nnc(-c2ccc(OC)cc2)c(-c2ccc(OC)cc2)n1)C(=O)NC1CCCCC1 (centres undefined) | -0.319% (inactive) | 
COCCN1C(=O)C(=O)/C(=C(/O)c2ccc(S(=O)(=O)N3CCOCC3)cc2)C1c1ccc(OC)c(OC)c1 (centres undefined) | -3.05% (inactive) | 
COc1cc(Nc2nc(-c3ccc(OC)c(OC)c3)nc3ccccc23)cc(OC)c1 | 0.492% (inactive) | 
COc1ccc(-n2nc(C(=O)NCCc3ccc(Cl)cc3)c3c4ccccc4n(C)c3c2=O)cc1Cl | 8.82% (inactive) | 
COc1ccccc1C(=O)NCCC(=O)NN1C(=O)NC2(CCCCC2)C1=O | 4.64% (inactive) | 
Cc1cc(C)cc(NS(=O)(=O)c2cc3c(cc2C)NC(=O)CO3)c1 | 5.3% (inactive) | 
Cc1n[nH]c(=O)c2c(NC(=O)CSc3cc(Cl)ccc3Cl)oc(C)c12 | 2.22% (inactive) | 
COCCNC(=O)c1ccc2c(c1)N=C(C)c1cc(C)ccc1S2 | 6.6% (inactive) | 
CN1C(=O)/C(=C/c2ccco2)SC1=Nc1cccc(C(=O)O)c1 |  | 14.1 µM (active)
CCCc1cc(=O)n2[nH]c(NCc3ccc(CC)cc3)nc2n1 | 11.4% (inactive) | 
Oc1ccc(N=Cc2c(O)ccc3ccccc23)cc1 |  | 28.2 µM (active)
COc1cccc(-c2n[nH]c3c2C(c2cccc(O)c2)N(C)C3=O)c1 (centres undefined) | -2.88% (inactive) | 
O=C(CSCc1cnn(-c2ccccc2)c1-n1cccc1)NCc1ccccc1Br | 23.9% (inactive) | 
Cc1ccccc1CN1CCC(CNC(=O)c2cc3ccc4cccnc4c3[nH]2)CC1 | -12.3% (inactive) | 
Cc1ccc(OCCSc2nc3ccc(NC(=O)COc4ccc(C)cc4)cc3s2)cc1 | 1.48% (inactive) | 
CCOc1ccccc1NC(=O)Cn1c(=O)n(-c2cccc(C)c2)c(=O)c2c1c1cc(OC)ccc1n2C | -3.55% (inactive) | 
Cc1nnc(NC(=O)/C=C/c2ccco2)s1 |  | 22.4 µM (active)
CCOc1ccc(C2C(=O)N(C3CCCCC3)CC(=O)N2CCC2=CCCCC2)cc1OC (centres undefined) | 18.3% (inactive) | 
CCOC(=O)c1ccc(N2C(=O)CC(Sc3nc(O)c(CC)c(=O)[nH]3)C2=O)cc1 (centres undefined) | 0% (inactive) | 
CC1CN(C(=O)N2CCC(C(=O)NCc3ccco3)CC2)c2cc(Cl)ccc2O1 (centres undefined) | 2.23% (inactive) | 
